Test results published in PubChem BioAssay (NCI).
About 83,000 compounds went through this panel and 20% of them were active in at least one assay; those are over-represented in the sample as a whole.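 48-hour exposure, single concentration, 96-well plates; percent growth endpoint where 0 means no net growth. Active: below 10.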 Calls of active or inactive are those of the source.

Columns and labels:
Experiment in all cases: NCI-60 one-dose screen, 48 h (100 = growth as untreated, 0 = no growth, -100 = all killed)
Conditions in all cases: 10 µM unless noted
[1] = tested on: NCI-H23 lung
[2] = tested on: NCI-H226 lung
[3] = tested on: NCI-H322M lung
[4] = tested on: HOP-62 NSCLC
[5] = tested on: NCI-H460 lung
[6] = tested on: HOP-92 NSCLC
[7] = tested on: NCI-H522 lung
[8] = tested on: A549/ATCC NSCLC
[9] = tested on: 786-0 renal
[10] = tested on: COLO 205 colon
[11] = tested on: DU-145 prostate
[12] = tested on: K-562 leukemia
[13] = tested on: MALME-3M melanoma
[14] = tested on: MDA-MB-231 breast
[15] = tested on: RXF 393 renal
[16] = tested on: SF-268 CNS
[17] = tested on: SF-295 CNS
[18] = tested on: SF-539 CNS
[19] = tested on: UACC-257 melanoma
[20] = tested on: M14 melanoma

Measured: growth

Clc1cc(Cl)c2nc(-c3ccc(-c4ccc(/C=N/NC5=NCCN5)cc4)s3)cn2c1
inactive: [1] 94.1% | [2] 89.5% | [3] 99.1% | [4] 88.9% | [5] 98.8% | [6] 14.5% | [7] 103% | [8] 87.7% | [9] 88.5% | [10] 93.7% | [11] 87.4% | [13] 74.9% | [14] 73.9% | [15] 81.4% | [16] 86% | [17] 98.3% | [18] 63.5% | [19] 99% | [20] 97.8%
active: [12] 3.66%

CN(C)CCOC(=O)Nc1ccccc1Cl
inactive: [1] 98.3% | [2] 106% | [3] 104% | [4] 101% | [5] 105% | [6] 89.2% | [7] 106% | [8] 112% | [9] 100% | [10] 113% | [11] 123% | [12] 111% | [13] 94.8% | [14] 107% | [15] 120% | [16] 112% | [17] 114% | [18] 110% | [19] 121% | [20] 100%

COc1ccc(S(=O)(=O)Nc2cc(/C=C\c3cc(OC)c(OC)c(OC)c3)cc(OC)c2OC)cc1
active: [5] 8.41% | [7] -21.4% | [10] -62.4% | [11] -0.291% | [12] 7.33% | [18] 0.203%
inactive: [1] 36.2% | [2] 35.2% | [3] 27.1% | [4] 52.9% | [6] 20.1% | [8] 21.2% | [9] 14% | [13] 81.5% | [14] 21% | [15] 40.9% | [16] 14% | [17] 19.4% | [19] 51.3% | [20] 15.9%

O=C(NNC(=O)N1c2ccccc2C=Cc2ccccc21)c1ccccc1
inactive: [1] 101% | [2] 113% | [3] 107% | [4] 114% | [5] 106% | [6] 103% | [7] 94% | [8] 103% | [9] 103% | [10] 112% | [11] 107% | [12] 101% | [13] 117% | [14] 111% | [15] 106% | [16] 98.4% | [17] 95.7% | [18] 102% | [19] 108% | [20] 110%

COc1ccc(-n2c(=S)sc3c(Cl)nc(C)nc32)c(OC)c1
inactive: [1] 31.8% | [2] 100% | [3] 61.9% | [4] 90% | [6] 54.2% | [7] 20.8% | [8] 91.3% | [9] 75.3% | [10] 61.1% | [13] 80.2% | [15] 42.6% | [17] 85.1% | [18] 20% | [19] 77.9%
active: [5] 3.2% | [11] 6.39% | [12] 2.62% | [14] -14.9% | [16] 4.67% | [20] -18.8%

CC(C)NCCCNC1=C(Cl)C(=O)c2ccccc2C1=O
active: [12] -41.9% | [13] -78% | [19] 3.04%
inactive: [1] 16.3% | [2] 93.1% | [3] 105% | [4] 98.3% | [5] 87.2% | [6] 110% | [7] 91.9% | [8] 81.7% | [9] 113% | [10] 95.4% | [11] 47.8% | [14] 76.3% | [15] 119% | [16] 91.5% | [17] 57.4% | [18] 119% | [20] 74.3%

O=C1NN(C(=O)c2ccc(Cl)cc2)C(c2ccccc2)=N/C1=C\c1ccc(F)cc1
inactive: [1] 84% | [2] 92.1% | [3] 89.7% | [4] 99.1% | [5] 94.6% | [6] 83.5% | [7] 96.5% | [8] 87.5% | [9] 76.5% | [10] 109% | [11] 112% | [12] 83.2% | [13] 85.6% | [14] 68% | [15] 84.2% | [16] 105% | [17] 72.9% | [18] 84.8% | [19] 102% | [20] 86.2%

COc1ccc(S(=O)(=O)NCCCNc2nccc(-n3ccc4cccnc43)n2)cc1
inactive: [1] 102% | [2] 89.9% | [3] 87.7% | [4] 109% | [5] 98.7% | [6] 81.4% | [7] 84.3% | [8] 83% | [9] 97.6% | [10] 113% | [11] 91.7% | [12] 77.7% | [13] 121% | [14] 91.1% | [15] 95.5% | [16] 89.6% | [17] 94.7% | [18] 100% | [19] 111%
active: [20] -14.4%

COc1ccc(-c2c(N)n[nH]c2-c2cc3c(c(OC)c2OC)OCO3)cc1
inactive: [1] 96.8% | [2] 99.9% | [3] 100% | [4] 101% | [5] 105% | [6] 87.2% | [7] 81.5% | [8] 97.1% | [9] 105% | [10] 101% | [11] 108% | [12] 98.4% | [13] 97.8% | [14] 83.7% | [15] 108% | [16] 99.1% | [17] 102% | [18] 93.1% | [19] 98.7% | [20] 101%

COc1ccc2c(c1)C(c1cc(OC)c3c(c1)OCO3)C1=C(COC1=O)N2 (stereo not given)
inactive: [1] 38.2% | [2] 27.5% | [3] 51.4% | [4] 36.5% | [6] 26.9% | [8] 14.7% | [9] 29.5% | [12] 12% | [13] 54.2% | [14] 24.4% | [16] 32.2% | [19] 66.1%
active: [5] 6.63% | [7] -38.5% | [10] -22.6% | [11] 3.41% | [15] -8.85% | [17] 1.56% | [18] 5.62% | [20] 5.65%

COc1ccc(-c2nc3sccn3c2/C=C/C(=O)c2cc(F)cc(F)c2)cc1
inactive: [1] 76.3% | [2] 80.5% | [3] 123% | [4] 85.8% | [5] 88.4% | [6] 18.6% | [7] 48.6% | [8] 89.3% | [9] 89.1% | [10] 68.3% | [11] 86.2% | [12] 19.1% | [13] 102% | [14] 62.6% | [15] 54.4% | [16] 81.8% | [17] 116% | [18] 92.8% | [19] 101% | [20] 89.2%

CCN(CC)CCCNc1nccc2ccc(Cl)cc12
inactive: [1] 107% | [2] 97.9% | [3] 104% | [4] 96.5% | [5] 103% | [6] 68.1% | [7] 102% | [8] 94.9% | [9] 104% | [10] 108% | [11] 113% | [12] 107% | [13] 111% | [14] 87% | [15] 97.6% | [16] 111% | [17] 100% | [18] 104% | [19] 91% | [20] 95%

O=C(Oc1ccccc1[N+](=O)[O-])C1CCCN1C(=O)OCc1ccccc1 (stereo not given)
inactive: [1] 95.1% | [2] 99.8% | [3] 121% | [4] 111% | [5] 116% | [6] 86.3% | [7] 101% | [8] 98.5% | [9] 98.6% | [10] 115% | [11] 111% | [12] 94.6% | [13] 112% | [14] 103% | [15] 96% | [16] 108% | [17] 117% | [18] 97.2% | [19] 94.2% | [20] 93%

C=C[C@@H]1C[C@@H]2Cc3ccccc3N1O2
inactive: [1] 98.9% | [2] 109% | [3] 112% | [4] 96.6% | [5] 107% | [6] 126% | [7] 120% | [8] 96.3% | [9] 104% | [10] 116% | [11] 120% | [12] 54.3% | [13] 125% | [14] 106% | [15] 119% | [16] 116% | [17] 99.8% | [18] 103% | [19] 97.7% | [20] 102%

NC(=S)N/N=C(/CCN1CCCC1)CC(C1=C(O)C2=CCCCC2OC1=O)c1ccccc1 (stereo not given)
inactive: [1] 72.8% | [2] 85.7% | [3] 85.7% | [4] 79.1% | [5] 101% | [6] 68.3% | [7] 80.1% | [8] 99.4% | [9] 105% | [10] 102% | [11] 87.3% | [12] 38.8% | [13] 73% | [14] 70.4% | [15] 106% | [16] 89.6% | [17] 98.5% | [18] 95.4% | [19] 73.1% | [20] 79%

CC(C)(C)n1cc(-c2ccnc(NCCNS(=O)(=O)c3ccc(Cl)cc3)c2)c(-c2cccc(O)c2)n1
inactive: [1] 64.7% | [2] 67.5% | [3] 85.3% | [4] 84.9% | [5] 28.2% | [6] 72% | [7] 68% | [8] 51.8% | [9] 54.6% | [11] 80.6% | [13] 64.4% | [14] 56.6% | [15] 64.3% | [16] 54.7% | [17] 54.4% | [18] 68.1% | [19] 64.8% | [20] 62.8%
active: [10] -7.89% | [12] 6.91%
